The list is not random: actives were taken first. Their share in the collection is about 2.6%.
Prx2 Sm inh – blocks S. mansoni peroxiredoxin 2 enzymatic activity; S. mansoni Prx2 activity coupled to TGR/GSH (TGR is thioredoxin glutathione reductase), NADPH fluorescence loss, qHTS; Potency, µM; hit rate 0.07% among 65,000; AID 448
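Activity is read as the drop in NADPH fluorescence (365/450 nm), recorded every 30 sec for 8 min after H2O2 addition. Prx2 is coupled to TGR-driven NADPH oxidation through glutathione, in phosphate buffer pH 7.4.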
AmpC nodet inh – blocks E. coli AmpC beta-lactamase in absence of detergent. P00811. AmpC nitrocefin hydrolysis, absorbance 480 nm, no detergent. Potency, µM (series often up to 28.7 µM). hit rate 1.8% among 71,000. AID 585
Target sequence (P00811 whole entry, looked up): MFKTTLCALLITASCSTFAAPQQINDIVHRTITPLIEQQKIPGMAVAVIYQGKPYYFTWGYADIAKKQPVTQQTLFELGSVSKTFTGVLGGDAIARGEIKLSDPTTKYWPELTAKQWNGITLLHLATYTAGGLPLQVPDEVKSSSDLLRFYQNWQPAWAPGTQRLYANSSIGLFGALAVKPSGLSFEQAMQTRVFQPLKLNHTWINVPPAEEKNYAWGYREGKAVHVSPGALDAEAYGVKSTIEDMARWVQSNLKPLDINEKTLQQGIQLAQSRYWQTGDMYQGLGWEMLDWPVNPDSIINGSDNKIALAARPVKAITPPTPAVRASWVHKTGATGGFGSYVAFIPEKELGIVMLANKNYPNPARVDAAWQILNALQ
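Enzyme, pH 7.0 phosphate. Compound titrations were pre-incubated with AmpC for 15 min at room temperature before nitrocefin (stock 800 uM) addition; product formation was recorded at 480 nm every 20 s for 4 min.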
AmpC inh det – blocks E. coli AmpC beta-lactamase in presence of detergent; P00811; Potency, µM (doses to about 28.7 µM); purified AmpC, nitrocefin hydrolysis with detergent; hit rate 0.09% among 71,000; active = well fitted curve in the direction sought with a large enough effect; inconclusive = small, poorly fitted or top-dose-only effect
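E. coli AmpC (5.3 nM) in 20 mM phosphate pH 7.0 with 0.01% Triton X-100, preincubated 15 min RT with compound; nitrocefin (2 uL of 800 uM stock) hydrolysis followed by 480 nm absorbance every 20 s over 4 min.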
LT uptake inh – blocks cellular internalization of anthrax lethal toxin. Cells, anthrax lethal toxin internalization, FRET ratio (460/530). Potency, µM (doses to about 40 µM), usual class: inhibitors. hit rate 0.67% among 70,000. AID 912; note: nearly all actives have a fitted effect of over 50% in size
Large screens that a line does not name were inactive; ! = not active in a repeat; [ ] = remark or other dose. Unless noted, calls come from the whole dose curve.

COC(=O)N[C@H](c1ccccc1)[C@@]1(C)C[C@@H]1[C@@H](C)C(=O)Nc1ccc2ccccc2c1	LT uptake inh 10µM
O=C1CCCC=C1[C@@H](O)COCc1ccccc1	none (no result: Prx2 Sm inh, AmpC nodet inh, AmpC inh det)
COc1ccc(C(C(=O)OC(C)CN(C)C)c2ccccc2)cc1 (stereo not drawn)	none
Cc1ccn2cc(C(=O)Nc3ccc4c(c3)OCCO4)nc2c1	LT uptake inh 7.94µM
CCC(C)NC(=O)CCC(=O)Nc1ccc2nc(N3CCOCC3)cc(C)c2c1 (stereo not drawn)	none
COc1ccccc1OCC(=O)Nc1oc(-c2ccccc2)c(-c2ccccc2)c1C#N	none
O=C(O)c1ccccc1Nc1cccc(OCc2ccc3ccccc3n2)c1	AmpC nodet inh 16µM![single pt active], LT uptake inh 16µM!
CCN(CC)CCOc1ccc(Cc2ccccc2)cc1	LT uptake inh 25.1µM
CCn1ccnc1C(O)c1cccc(OC)c1OC (stereo not drawn)	AmpC nodet inh 4µM[single pt active]
CCCCCC1CC(=O)N(Cc2ccccc2)C(=O)N1 (stereo not drawn)	none
Cn1c(C(=O)N2CCN(C3CCCCC3)CC2)cc2c(=O)n(C)c3ccccc3c21	AmpC nodet inh 3.98µM[single pt active]
CC(O)Cc1nsc(NC(=O)c2cccs2)n1 (stereo not drawn)	AmpC nodet inh 4µM[single pt active]
COc1cc(S(=O)(=O)N2CCN(C)CC2)ccc1Cl	none
O=C(CN(Cc1cccs1)C(=O)CNC(=O)c1ccco1)NC1CCCCC1	none
O=C(CSc1ncn(-c2ccccc2)n1)Nc1ccc(Br)cn1	LT uptake inh inconclusive
c1cc2c3c(c1)c1c(n3CCNC2)CCCC1	AmpC nodet inh inconclusive, AmpC inh det 16µM, LT uptake inh inconclusive
CCCCN(C)C(=O)C(Cc1ccccc1)NS(=O)(=O)c1ccc2c(c1)CCC(=O)N2 (stereo not drawn)	AmpC nodet inh 3.98µM[single pt active]
N#Cc1nc(-c2ccc(F)cc2)oc1NCc1cccc2c1OCO2	LT uptake inh inconclusive
O=C(NCc1ccc2c(c1)OCO2)C1CCCN(S(=O)(=O)c2cccc3nonc23)C1 (stereo not drawn)	AmpC nodet inh 10µM[single pt active]
Cc1cc(NC(=O)CSc2c3c(nc4ccccc24)CCC3)no1	AmpC nodet inh 4µM[single pt active], LT uptake inh inconclusive
CN(C)CCNC(=O)c1cc2c(=O)n(C)c3ccccc3c2n1C	AmpC nodet inh inconclusive, LT uptake inh 12.6µM
O=C(c1ccncc1)N1CCC2(CC1)CN(Cc1cc(C(F)(F)F)cc(C(F)(F)F)c1)C2	LT uptake inh 12.6µM
Cc1cc(C)n2nc(C(=O)OCC(=O)Nc3ccc4c(c3)OCO4)nc2n1	none
CCc1nc2ccccc2c(=O)n1NC(=O)c1c(O)c2cccc3c2n(c1=O)CCC3	none
Cc1nc2cc(-c3cccc(F)c3)nn2c(C)c1CCC(=O)N1CCN(c2ccccn2)CC1	AmpC nodet inh 3.98µM[single pt active]
Oc1ccc2c3c1O[C@H]1c4c(c5ccccc5n4Cc4ccccc4)C[C@]4(O)[C@H](C2)N(CC2CC2)CC[C@@]314	LT uptake inh 25µM
CCOC(=O)C1CCN(C(=O)c2ccc(Cl)c(NC3=NC4CS(=O)(=O)CC4S3)c2)CC1 (stereo not drawn)	AmpC nodet inh 3.98µM[single pt active]
O=C(COc1ccc(Cl)cc1)NC1CN2CCC1CC2 (stereo not drawn)	none
CCCSc1nc(C)cc(=O)[nH]1	none
CCOC(=O)N1CCN(c2nc(SC)nc3sc4c(c23)CC(C)(C)OC4)CC1	AmpC nodet inh inconclusive, AmpC inh det inconclusive, LT uptake inh inconclusive
Cc1ccc2c(c1)NC(=O)C(CC(=O)NCCCN1CCCCC1)O2 (stereo not drawn)	none
CSc1nc2nc(C)cc(-c3ccccc3)n2n1	none
Cc1cc(NC(=O)CSc2nc3ccccc3c(=O)n2Cc2ccccc2)no1	none
Cc1ccc2c(c1)-c1c(cnn1CC(=O)O)CO2	none
O=C(Nc1ccc(S(=O)(=O)N2CCc3ccccc32)cc1)c1ccc2c(c1)OCO2	AmpC nodet inh 12.6µM, LT uptake inh inconclusive
CC1(C(=O)NCc2cccnc2)CCC(=O)N1Cc1cccs1 (stereo not drawn)	AmpC nodet inh 4µM[single pt active]
CCOc1ccccc1N1CCN(C(=O)c2c(C)noc2C)CC1	none
CCCCN(C(=O)Cn1nnc2ccccc21)C(C(=O)NCc1ccco1)c1ccncc1 (stereo not drawn)	none (no result: Prx2 Sm inh)
COc1cccc(-c2csc(N3CCN(C(=O)C4CCCCC4)CC3)n2)c1	LT uptake inh 10µM
O=C(NCCC1=CCCCC1)C1CCN(S(=O)(=O)c2cccc3nonc23)CC1	AmpC nodet inh 20µM[single pt active]
CC(C)(C)c1cc(Br)ccc1OCC(=O)Nc1ncn[nH]1	LT uptake inh 7.94µM (no result: Prx2 Sm inh)
Cc1noc(C)c1S(=O)(=O)N(CC(=O)N1CCc2ccccc21)c1ccc(C(C)C)cc1	AmpC nodet inh 3.98µM[single pt active]
CC1Cc2ccccc2N1C(=O)C1CCN(S(=O)(=O)c2cccs2)CC1 (stereo not drawn)	none
CCN1CCCC1CNC(=O)c1cc2c(C)nc3ccccc3c2o1 (stereo not drawn)	LT uptake inh inconclusive
COC(=O)c1ccccc1NC(=O)Nc1nnc(N2CCCCC2C)s1 (stereo not drawn)	AmpC nodet inh 4µM[single pt active], LT uptake inh 1.3µM
COc1cccc(Nc2cc(C)nc3ccccc23)c1	none
O=C(CSc1nc2ccccc2c(=O)[nH]1)N1CCCCC1	AmpC nodet inh 4µM[single pt active]
C[C@H]1[C@H](C)CC[C@@]2(C(=O)O)CC[C@]3(C)C(=CC[C@@H]4[C@@]5(C)CC[C@H](O)C(C)(C)[C@@H]5CC[C@@]43C)[C@@H]12	LT uptake inh 7.94µM
O=c1c(O)c(-c2ccc(O)cc2)oc2cc(O)ccc12	AmpC nodet inh inconclusive, LT uptake inh inconclusive
COc1ccccc1NC(=O)c1cc(C(=O)O)ccc1C(=O)O	none
Cc1ccc2cc(CCNC(=O)C(C)(C)C)c(=O)[nH]c2c1	none
Cn1c(C(=O)N2CCN(c3ccccn3)CC2)cc2c(=O)n(C)c3ccccc3c21	AmpC nodet inh 3.98µM[single pt active]
O=C(c1cc(C(F)(F)F)cc(C(F)(F)F)c1)N1CCC2(CC1)CN(Cc1ccncc1)C2	LT uptake inh inconclusive
c1ccc(SCc2nc(-c3ccncc3)no2)cc1	none
C=CCn1c(SCn2nnc3ccccc3c2=O)nc2scc(-c3cccs3)c2c1=O	none
CN(C)CCNc1nc2c(c(=O)[nH]c(=O)n2C)n1CC(O)COc1ccc(Cl)cc1Cl (stereo not drawn)	none (no result: LT uptake inh)
COc1ccc2c(c1OC)C(=O)N1C(C(=O)O)Cc3c([nH]c4ccccc34)C21 (stereo not drawn)	none
Cc1ccc(Cn2c(SCC(=O)Nc3cc(C)on3)nc3ccccc3c2=O)cc1	AmpC nodet inh 12.6µM[single pt active]
Nc1ccc(-c2ccc(N)c(Cl)c2)cc1Cl	AmpC nodet inh inconclusive, LT uptake inh inconclusive (no result: Prx2 Sm inh)

Compound activity deposited in PubChem BioAssay by National Center for Advancing Translational Sciences (NCATS).
